Measurements taken from PubChem BioAssay AID1851 (National Center for Advancing Translational Sciences (NCATS), 2009).
The campaign covered roughly 16,000 compounds. About 5,100 (32%) were called active. About 25% were inconclusive and are not listed. The list shows a part of the results. Values without a mark were called inactive. The call rests on the fitted dose curve; in most records, active means well fitted curve in the direction sought with a large enough effect; inconclusive means small, poorly fitted or top-dose-only effect, or effect the other way; inactive means no such curve, though single readings can be large or run the other way.

Molecular target: Cytochrome P450 3A4 (Homo sapiens) (UniProt P08684)
Sequence (P08684 whole entry, looked up): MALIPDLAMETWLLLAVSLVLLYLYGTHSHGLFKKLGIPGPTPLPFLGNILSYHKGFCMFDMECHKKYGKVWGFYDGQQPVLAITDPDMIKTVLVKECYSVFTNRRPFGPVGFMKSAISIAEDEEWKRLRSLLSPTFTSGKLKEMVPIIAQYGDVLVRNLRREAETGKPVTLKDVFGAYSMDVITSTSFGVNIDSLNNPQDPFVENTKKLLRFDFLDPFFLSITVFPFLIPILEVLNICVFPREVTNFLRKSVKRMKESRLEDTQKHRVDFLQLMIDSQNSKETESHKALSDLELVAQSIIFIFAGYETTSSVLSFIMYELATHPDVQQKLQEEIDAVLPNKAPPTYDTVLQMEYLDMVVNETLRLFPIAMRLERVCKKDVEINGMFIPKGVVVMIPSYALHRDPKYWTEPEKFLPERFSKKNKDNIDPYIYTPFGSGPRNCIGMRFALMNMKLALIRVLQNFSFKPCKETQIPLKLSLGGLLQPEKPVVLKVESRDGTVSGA
Assay: Cytochrome panel assay with activity outcomes
Conditions: recombinant CYP, pro-luciferin dealkylation, luminescence, p450-cyp3a4; series mostly up to 57.1 µM; activity, negative = inhibition: at the top concentration
On the % scale 0 is the no-effect control and ±100 the full control effect.

| SMILES | activity, negative = inhibition | AC50 |
| --- | --- | --- |
| Fc1ccc(Nc2ccnc(-c3ccc4c(c3)OCO4)n2)cc1 |  | 2 µM (active) |
| CCC(=O)NC(=S)Nc1ccc(NC(=O)COc2ccc(Cl)cc2Cl)cc1 |  | 12.6 µM (active) |
| COc1ccc(O[C@H]2C=C[C@@H](c3ccccc3)O[C@@H]2CO/N=C(\C)CCN2CCc3nc(-c4ccccc4)c(-c4ccccc4)cc3C2)cc1 | -57.3% [at 11.4 µM] |  |
| CC1CCC(=NNC(=O)Cc2ccccc2)CC1 (stereo unspecified) | -1.06% [at 2.29 µM] |  |
| O=C(CSc1nc2ccccc2s1)c1sc2sc3ccccc3[n+]2c1O | -12.2% [at 11.4 µM] |  |
| CCOC(=O)c1nnn(-c2nonc2N)c1-c1ccc(C)cc1 | -14.1% [at 2.29 µM] |  |
| O=C(c1sc2ccccc2c1Cl)N1CCN(c2ccc(F)cc2)CC1 |  | 14.1 µM (active) |
| CCC(C)(C(=O)NC1CCCC1)N(CC1CCCO1)C(=O)c1ccc2c(c1)OCO2 (stereo unspecified) |  | 3.98 µM (active) |
| Nc1ncnc2c1nc(-c1ccccc1)n2[C@H]1O[C@@H](CO)[C@@H](O)[C@H]1O | -3.38% [at 11.4 µM] |  |
| COCC(=O)N1CCC2(CC1)CN(C(=O)Nc1ccc(OC)cc1)C2 |  | inactive |
| Cc1cccc(N/C(N)=N/c2nc(C)cc(C)n2)c1 | -11.7% |  |
| Cc1cccc(C(=O)NNC(=O)C2CCCO2)c1 (stereo unspecified) |  | inactive |
| CO[C@@H]1/C=C\O[C@@]2(C)Oc3c(C)c(O)c4c(c3C2=O)C(=N[C@H]2CC[C@H](O)O[C@@H]2C)C=C(NC(=O)/C(C)=C\C(=O)[C@@H]2C[C@@H]2[C@@H](O)[C@H](C)[C@@H](O)[C@H](C)[C@H](OC(C)=O)[C@@H]1C)C4=O |  | 1.26 µM (active) |
| O=C(NCCCn1ccnc1)c1ccc(Br)c(S(=O)(=O)N2CCOCC2)c1 |  | 2 µM (active) |
| COc1ccc2cc(CCNC(=O)C3CC3)c(=O)[nH]c2c1 | -21.9% |  |
| COc1cc(C)ccc1OCCOc1cc(C)ccc1Cl | 5.86% [at 2.29 µM] |  |
| COCCNc1ncnc2ccc(-c3cccc(OC)c3)cc12 |  | 12.6 µM (active) |
| N#CC1(Nc2ccc(-c3ccc(NC4(C#N)CCCC4)cc3)cc2)CCCC1 | -20.9% [at 11.4 µM] |  |
| Cc1ccc(-n2nc3ccc(NC(=O)c4ccc5c(c4)OCO5)cc3n2)cc1 |  | 8.91 µM (active) |
| Cc1noc(C)c1-c1ccc2ncnc(N(C)C)c2c1 | -29.5% |  |
| COc1cc(/C=N/NC(N)=O)c(Br)cc1OCC(=O)Nc1ccccc1C |  | 3.55 µM (active) |

| SMILES | activity, negative = inhibition | AC50 |
| --- | --- | --- |
| CCN(CC)CCN1C(=O)c2cccc3cc(N)cc(c23)C1=O | -14.7% [at 11.4 µM] |  |
| CC[C@H](CN(C)C)C(=O)c1ccco1 | -7.24% [at 11.4 µM] |  |
| CC(C)(SCc1ccccc1)[C@H](N)C(=O)O | -12.3% [at 11.4 µM] |  |
| CC(=O)NS(=O)(=O)c1ccc(NC(=S)NC(=O)c2ccco2)cc1 | -2.27% |  |
| CCN1CCN(C(=O)CCc2nc3ccccc3c(=O)[nH]2)CC1 | -10.4% |  |
| O=C(NC(=S)Nc1ccc(Oc2ccc(Cl)cc2)cc1)c1ccccc1 | -13.5% |  |
| Cc1cc(-c2cc(C)c(O)c(C(C)(C)C)c2)cc(C(C)(C)C)c1O | -12.3% [at 11.4 µM] |  |
| CCC(Sc1nc(C)cc(=O)[nH]1)C(=O)Nc1nc2c(s1)CCCC2 (stereo unspecified) |  | 14.1 µM (active) |
| CCCn1nc2cc(C(=O)NCc3ccc(C)cc3)ccc2c1OC |  | 14.1 µM (active) |
| O=C(CSCc1ccc(Cl)cc1)Nc1ccc2c(c1)OCCO2 | -20.7% [at 11.4 µM] |  |
| CC(C)=NNc1ncnc2nc[nH]c12 | 4.57% [at 11.4 µM] |  |
| COc1ccc2oc(=O)c(C(=O)Oc3ccc(NC(C)=O)cc3)cc2c1 | -13.8% |  |
| CCN(CCO)C[C@H]1CCC[C@H]2CCCC[C@@H]21 | -20% [at 11.4 µM] |  |
| CN(C)c1ncc2ncc(=O)n(CCc3ccccc3)c2n1 | 9.46% |  |
| Nc1ccn([C@H]2O[C@H](CO)[C@@H]3[O][Sn]([c]4ccccc4)([c]4ccccc4)[O][C@H]32)c(=O)n1 | 25.9% [at 11.4 µM] |  |
| CCCOc1ccc(N2C(=O)CC(S/C(N)=N/N=C(\C)c3cccs3)C2=O)cc1 (stereo unspecified) | 7.2% [at 2.29 µM] |  |
| Cc1ccc(C(=O)Cn2nnc3c(sc4nc5c(c(-c6ccccc6)c43)CCC5)c2=O)cc1 | -10.2% |  |
| CCCCC#Cc1ccccc1CC(=O)Nc1ccccc1 |  | 1 µM (active) |
| COc1cc2c(CCNC(C)=O)c[nH]c2cc1Cl |  | 15.8 µM (active) |
| CCOc1ccc(NC(=O)CN2CCN(S(=O)(=O)c3ccc(Cl)cc3)CC2)cc1 |  | 14.1 µM (active) |
| C[C@@H](N1CCOCC1)[C@@](O)(c1ccccc1)c1ccccn1 | -13% [at 11.4 µM] |  |

| SMILES | activity, negative = inhibition | AC50 |
| --- | --- | --- |
| COc1cccc(C2NC(c3cccc(OC)c3O)C(C)C(=O)C2C)c1O (stereo unspecified) |  | 12.6 µM (active) |
| CN(C)C(=O)c1ccc(-c2nccc(NCc3cccs3)n2)cc1 |  | 25.1 µM (active) |
| O=C(O)[C@@H]1[C@@H](C(=O)Nc2ccccc2)[C@@H]2C=C[C@@H]1O2 | -5.39% [at 11.4 µM] |  |
| CS(=O)(=O)N1CCC[C@@]2(CCN(c3ccncc3)C2)C1 |  | 7.94 µM (active) |
| Cc1nc2nc(-c3ccc(Cl)cc3)nn2c(C)c1Cl | 24.5% |  |
| N#Cc1cccc(-c2cc(NCc3ccccc3)ncn2)c1 | -12.5% |  |
| CCCn1nc(C(=O)NCC(C)(C)N2CCOCC2)c2ccccc2c1=O |  | 7.08 µM (active) |
| O=C(Cc1ccccc1)N/N=C/c1ccccc1OCc1ccc(Cl)cc1 |  | 15.8 µM (active) |
| CC(C)Oc1ccc2c(=O)c3cc(C(=O)O)ccc3oc2c1 | -21.8% |  |
| O=S(=O)(c1ccccc1)N1CCC2(CCCN(c3ncccn3)C2)CC1 |  | 12.6 µM (active) |
| Cc1ccccc1C(C(=O)NC1CCCC1)N(C(=O)Cc1cccs1)c1ccc2c(c1)OCCO2 (stereo unspecified) |  | 1 µM (active) |
| CCN1C(=O)[C@H]2[C@H]3[C@H](O)[C@H](O)C/C(=N/NC(=O)OCc4ccccc4)[C@H]3CC[C@@H]2C1=O | -12.4% [at 11.4 µM] |  |
| Cc1ccc(N(Cc2ccccc2)Cc2ccccc2)cc1 | -22.6% [at 11.4 µM] |  |
| CCCc1nnc(NC(=O)Cn2cnc3ccccc3c2=O)s1 | -10.1% |  |
| N#Cc1cccc(-c2nc(N3CCNCC3)c3ccccc3n2)c1 |  | 31.6 µM (active) |
| COc1ccc(Nc2ncc(C(=O)N3CCN(Cc4ccccc4)CC3)c3ccccc23)cc1 | -29.5% [at 2.29 µM] |  |
| Cc1cc(Cl)nc2ccc(Cc3ccc4nc(Cl)cc(C)c4c3)cc12 |  | 3.16 µM (active) |
| CC(C)(C)N1C(=O)[C@@H]2[C@H]3C(=CC[C@H]2C1=O)C(=O)[C@H]1O[C@H]1[C@H]3O | -4.13% [at 11.4 µM] |  |
| O=c1cnc2cnc(Oc3cccc(Cl)c3)nc2n1C[C@H]1CCCO1 | -20.3% |  |
